# Screening data from PubChem BioAssay.
# PvdQ inh: blocks Pseudomonas aeruginosa PvdQ acylase activity | purified PvdQ acylase, fluorescence plate reader | inhibition, % at 10 µM | 340,000 tested, 0.063% active; in the data active means inhibition above about 30%, passing the limit was not always enough; inconclusive means no clear call, values can overlap the other calls;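 further: 0% = vehicle neutral wells and 100% = reference inhibitor wells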
# PGC1a acetyl inh: modulators of PGC1a acetylation. AID 651687. U2OS PGC1a acetylation, AlphaScreen anti-acetyl-lysine; with virally co-expressed GCN5 acetyltransferase. 350,000 tested, 0.17% active. inhibition, % at 15.6 µM;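 active means every replicate shows inhibition of at least 40%; inconclusive means mean inhibition at least 40% but some replicate below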;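 further: 0% = neutral control wells and 100% = positive control wells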
# miR122 inh: miR-122 inhibition in Huh7 cells; Huh7 miR-122 Renilla luciferase sensor, 48 h; neutral wells = 0, positive control = 100; activation (reporter increase), % at 12.5 µM; 340,000 tested, 0.3% active;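 active means mean replicate activation score at least 90 and every replicate individually at or above 90; inconclusive means only one of the two criteria met; inactive means neither criterion met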;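 further: higher luciferase means less miR-122 activity so hits act as miR-122 inhibitors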
# DENV2 CPE: inhibitors of DENV2 cytopathic effect | DENV2-infected cells, cytopathic effect rescue, plate reader | AID 651640 | CPE inhibition, % at 9.99 µM | 350,000 tested, 1.7% active; in the data active means CPE inhibition above about 20%, passing the limit was not always enough; inconclusive means no clear call, values can overlap the other calls; tested in BHK-21 cells;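 further: 0% = median of neutral control wells and 100% = median of positive control wells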
# Statin myotox sup: protects C2C12 myotubes from simvastatin toxicity; ATP luminescence, 48 h; scaled: DMSO 0, geranylgeraniol control 100; rescue of ATP level, % at 7.49 µM; 330,000 tested, 0.78% active; AID 602340;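 active means mean ATP rescue above about 67%, or every replicate alone reaching that limit, limit read from the data, passing the limit was not always enough; inconclusive means no clear call, values can overlap the other calls; inactive means mean under the limit and some replicate under it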;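 further: myotubes were challenged with 10 µM simvastatin during compound exposure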
# * marks the source's active call; other numbers are inactive results; ? = inconclusive; / = no result given; ! = not active in a repeat; [ ] = dose if it differs, or a comment. Only some compounds are listed: those with a hit (about 2.2% of all), similar ones and a draw of the others.
SMILES,PvdQ inh,PGC1a acetyl inh,miR122 inh,DENV2 CPE,Statin myotox sup
O=C(c1cc(-c2cccc(O)c2)on1)N1CCN(C(c2ccccc2)c2ccccc2)CC1,7,-32,0,17,27
CC(C)(C)n1nnnc1C(c1cccs1)N(Cc1ccccc1)Cc1cccnc1 (stereo not given),-12,-38,2,/,124*
CC(=O)NCCn1c(SCc2cc(=O)n3cc(Cl)ccc3n2)nc2ccccc2c1=O,-13,4,-4,/,75*
C[C@H]1CN([C@@H](C)CO)C(=O)Cc2cc(NC(=O)Cc3ccccc3)ccc2O[C@H]1CN(C)C(=O)NC1CCCCC1,/,13,-1[16.7 µM],19,8
O=C(CCC1CCCN(C(=O)c2cc(C3CC3)[nH]n2)C1)N1CCN(c2ccccn2)CC1 (stereo not given),-7,98*,-5,-2,-4
Cc1ccc(-c2cnc3c(c2)C(=O)N([C@H](C)CO)C[C@H](C)[C@@H](CN(C)C(=O)Cc2ccncc2)O3)cc1,/,-16,39[16.7 µM],27*,-3
COc1ccc(S(=O)(=O)N[C@H]2CC[C@@H](CCNC(=O)CN3CCOCC3)O[C@H]2CO)cc1,/,3,/,94*,2
C[C@@H]1CN([C@H](C)CO)S(=O)(=O)c2ccc(C3=CCCCC3)cc2O[C@@H]1CN(C)Cc1ccccc1F,/,0,/,2,-37
CO[C@H]1CN(C)C(=O)c2cc(NC(=O)C3CCCC3)ccc2OC[C@H](C)N(CCC(F)(F)F)C[C@@H]1C,/,/,3[16.7 µM],?,0
CCC(=O)N1C[C@H](O)COC[C@@H]2O[C@@H](CC(=O)N3CCCCC3)CC[C@H]21,/,-4,1[16.7 µM],-2,6
O=C(CN1CCOCC1)N[C@@H]1CC[C@H](CCNS(=O)(=O)c2ccccc2F)O[C@@H]1CO,/,-20,-4[16.7 µM],/,4
CO[C@@H]1CN(C)C(=O)c2cc(NC(=O)Nc3ccccc3Cl)ccc2OC[C@@H](C)NC[C@@H]1C,/,-1,3[16.7 µM],2,-28
O=C([C@H]1[C@H](CO)[C@H]2Cn3c(cccc3=O)[C@@H]1N2Cc1cccc(Cl)c1)N1CCCCC1,/,/,6[16.7 µM],34*,-8
CN1CCN(C(=O)C[C@H]2CC[C@@H]3[C@H](COC[C@@H](O)CN3S(=O)(=O)c3cccc(Cl)c3)O2)CC1,/,-4,1[16.7 µM],23*,10
Cc1ccc(S(=O)(=O)Nc2ccc3c(c2)C(=O)N([C@H](C)CO)C[C@H](C)[C@@H](CN(C)Cc2ccc(C(F)(F)F)cc2)OCCCC[C@H](C)O3)cc1,/,-6,-5[16.7 µM],-20,/
CCNC(=O)[C@@H]1[C@@H](CO)[C@@H]2Cn3c(ccc(C4=CCCCC4)c3=O)[C@@H]2N1C(=O)CC1CC1,/,/,-1[16.7 µM],/,-6
O=C1[C@H]2[C@@H](c3ccc(F)cc3)N3C(=O)N(c4cccc(F)c4)C(=O)[C@@]3(Cc3ccc(Cl)cc3)[C@H]2C(=O)N1C1CCCCC1,-11,1,-8,24*,-1
Cc1cc(N2CCC(C(=O)NC3CC3)CC2)nc(-c2ccccc2)n1,-4,1,0,/,/
CC(C)NC(=O)Nc1ccc2c(c1)C(=O)N([C@H](C)CO)C[C@@H](C)[C@@H](CN(C)C(=O)NC(C)C)O2,/,-3,-2[16.7 µM],14,-23
Cc1ccnc(NC(=O)c2cccc(S(=O)(=O)N3CCOCC3)c2)c1,-6,-11,3,-9,-7
C[C@H](CO)N1C[C@H](C)[C@@H](CN(C)S(=O)(=O)c2ccc(F)cc2)Oc2ccc(NS(=O)(=O)c3cccs3)cc2CC1=O,/,7,8[16.7 µM],2,4
Cc1ccc(NC(=O)C2CCCN(S(=O)(=O)c3cccs3)C2)cc1 (stereo not given),-3,4,1,/,78*
COc1cc(Nc2ccn3nc(-c4ccc(F)cc4)cc3n2)cc(OC)c1OC,/,/,-2,1,-1
CN1CCN(C(=O)C[C@H]2C[C@@H]3c4cc(NC(=O)c5cccnc5)ccc4O[C@@H]3[C@@H](CO)O2)CC1,/,-1,4[16.7 µM],5,-1
COc1ccc(NC(=O)Nc2ccc3c(c2)C(=O)N([C@H](C)CO)C[C@H](C)[C@@H](CN(C)C(=O)c2ccccc2)OCCCC[C@@H](C)O3)cc1,/,1,-11[16.7 µM],-2,-12
SMILES,PvdQ inh,PGC1a acetyl inh,miR122 inh,DENV2 CPE,Statin myotox sup
C[C@@H]1CCCCO[C@H](CN(C)S(=O)(=O)c2ccc(F)cc2)[C@@H](C)CN([C@@H](C)CO)C(=O)c2cc(NS(C)(=O)=O)ccc2O1,/,7,-2[16.7 µM],29*,10
O=C(Nc1ccc(F)cc1)N1C[C@@H]2[C@H](c3ccccc31)[C@@H](CO)N2C(=O)Cc1cccnc1,/,-2,-4[16.7 µM],?,-5
O=C(Nc1ccc(F)cc1)N[C@@H]1CC[C@@H](CCNC(=O)c2ccccc2F)O[C@@H]1CO,/,0,/,-3,/
C[C@H](CO)N1C[C@H](C)[C@@H](CN(C)S(=O)(=O)c2ccccc2)OCCCC[C@H](C)Oc2ccc(NC(=O)Nc3ccc4c(c3)OCO4)cc2C1=O,/,-16,-5[16.7 µM],29*,/
CCCN1CCN(C(=O)c2ccc(Sc3ccc(C)cc3)c(NC(C)=O)c2)CC1,-3,-6,-1,3,80*
C[C@H](CO)N1C[C@H](C)[C@@H](CN(C)S(=O)(=O)c2cccs2)Oc2ccc(NC(=O)CCCCCC(=O)Nc3ccccc3N)cc2C1=O,/,-3,-2[16.7 µM],25*,-14
CO[C@@H]1CN(C)C(=O)c2cc(NC(C)=O)ccc2OC[C@H](C)N(C(=O)C2CCOCC2)C[C@@H]1C,/,-1,/,4,-16
Cc1cc(C)nc(Sc2nc(Cl)nc(N(c3ccccc3)c3ccccc3)n2)n1,-4,10,-2,/,102*
CN(CC(=O)Nc1cccc(F)c1)C(=O)CNS(=O)(=O)c1ccc(N(C)C)c([N+](=O)[O-])c1,0,/,/,89*,/
COc1ccc(NC(=O)Nc2cccc3c2O[C@@H](CN(C)C)[C@@H](C)CN([C@@H](C)CO)C3=O)cc1,/,4,-7[16.7 µM],0,-1
CC(NC(=S)NC1CCC(C(C)(C)C)CC1)c1ccccc1 (stereo not given),-18,-18,-2,23*,-12
C#CCN(Cc1ccco1)C(=O)c1nnc2c3ccccc3n(S(=O)(=O)c3ccc(C)cc3)c2n1,/,/,/,25*,/
Cc1ccc(S(=O)(=O)/N=C2\C=C(Nc3ccc(O)cc3)C(=O)c3ccccc32)cc1,-6,86*,-5,/,-320
C[C@H]1CN([C@@H](C)CO)C(=O)c2cc(NS(=O)(=O)c3ccc(Cl)cc3)ccc2O[C@@H]1CN(C)C(=O)Nc1ccccc1,/,-2,1[16.7 µM],-1,-12
CNC(=O)C[C@H]1CC[C@@H]2[C@H](COc3ccc(NC(=O)c4cccc(OC)c4)cc3C(=O)N2C)O1,/,1,-83[16.7 µM],?,19
O=C(Nc1ncn[nH]1)c1c(Cl)ccc(Cl)c1Cl,-11,-3,7,/,153*
CCOC(=O)c1c(C)[nH]c(C(=O)COC(=O)C2CC(=O)N(Cc3ccccc3)C2)c1C (stereo not given),-7,7,-3,/,92*
CCNC(=O)CC(=O)Nc1ccccc1C(=O)O,11,9,4,/,6
COc1ccc(CNC(=O)CCCn2ncn3c(cc4occc43)c2=O)cc1,-5,-7,2,-7,2
CCC(=O)N1C[C@@H](C)[C@@H](OC)CN(C)C(=O)c2cc(NC(=O)c3ccc(F)cc3)ccc2OC[C@@H]1C,/,-14,1[16.7 µM],17,-8
Cc1cc(C(=O)Nc2cccc3c2O[C@H](CN(C)Cc2ccc(C(=O)O)cc2)[C@@H](C)CN([C@H](C)CO)C3=O)n(C)n1,/,-4,3[16.7 µM],17,-11
COc1ccc(NC(=O)Nc2ccc3c(c2)C(=O)N([C@H](C)CO)C[C@@H](C)[C@H](CN(C)C(=O)Cc2ccccc2)OCCCC[C@@H](C)O3)cc1,/,7,-9[16.7 µM],30*,/
